About 79,000 compounds went through this panel and 15% of them were active in at least one assay; those are over-represented in the sample as a whole. A number with no mark means an inactive call. Active and inactive are the calls of the source. No stated cut-off is given here; in the data, active means growth inhibition above about 70%; inactive means the rest. Where a SMILES comes first, the peptide text is derived from it.

Assay [1] can be described thus: NCI Yeast Anticancer Drug Screen. Data for the rad50 strain (AID 155).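 Further: 0% = growth of vehicle-only cultures of the same strain.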 Particulars: S. cerevisiae rad50 strain growth inhibition; at 50.0 µM; active compounds read high. An outline of the steps: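 Genetically altered yeast (DNA repair pathway); compound treatment; growth inhibition vs vehicle ctrl.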
Assay [2] in a line: NCI Yeast Anticancer Drug Screen. Data for the mec2-1 strain (AID 157). Particulars: S. cerevisiae mec2-1 strain, at 50.0 µM, active compounds read high. In outline:
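Mutant yeast (mec2-1) grown with compound; growth inhibition relative to vehicle control reported.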

A short description of assay [3]: NCI Yeast Anticancer Drug Screen. Data for the sgs1 mgt1 strain (AID 161).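 Further: 0% = growth of cultures given vehicle only.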 Particulars: S. cerevisiae sgs1 mgt1 strain, at 50.0 µM, active compounds read high. In outline: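 Growth of a repair-deficient yeast mutant was monitored after compound treatment and expressed as inhibition relative to vehicle-treated cultures.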
Assay [4] is described as follows: NCI Yeast Anticancer Drug Screen. Data for the cln2 rad14 strain (AID 165).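 Further: 0% = growth equal to vehicle treated cultures.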 Particulars: S. cerevisiae cln2 rad14 strain, at 50.0 µM, active compounds read high. An outline of the steps: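 Readout is yeast growth inhibition versus vehicle-treated controls, using a strain with cln2 and rad14 alterations exposed to compound.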
A short description of assay [5]: NCI Yeast Anticancer Drug Screen. Data for the bub3 strain (AID 167). The note with it: S. cerevisiae bub3 mutant strain, at 50.0 µM, active compounds read high. An outline of the steps:
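Yeast carrying a defined mutation is treated with each compound, and growth is compared with that of vehicle-exposed cells to give inhibition.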

Assay [6] in a line: NCI Yeast Anticancer Drug Screen. Data for the mlh1 rad18 strain (AID 175). The note with it: S. cerevisiae mlh1 rad18 strain growth inhibition; at 50.0 µM; active compounds read high. In outline:
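Genetically defined yeast (DNA repair-deficient) exposed to compounds; growth inhibition determined relative to vehicle.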

Take `COc1cc(/C=C/C(=O)OCC23CC[C@@]4(C(=O)O)CCC(C)[C@H](C)C4C2=CCC2[C@@]4(C)CC[C@H](O)C(C)(C)C4CC[C@]23C)ccc1O` (stereo partly specified): the growth inhibition was 20.2% in assay [1]; 9.95% in assay [2]; 26.6% in assay [3]; 4.85% in assay [4]; -1.6% in assay [5]; 6.9% in assay [6].

Take `C1COCCN1.C1COCCN1.N.N.[Cl-].[Pt+2]`: the growth inhibition in assay [1] was -9.5%; in assay [2], -5.4%; in assay [3], -38.1%; in assay [4], -14.2%; in assay [5], -2.45%; in assay [6], -14.8%.

For the compound `O=C(Cc1ccc([N+](=O)[O-])c([N+](=O)[O-])c1CC(=O)C(=O)Nc1cc(Cl)ccc1Cl)C(=O)Nc1cc(Cl)ccc1Cl`, the growth inhibition in assay [1] is -16%; in assay [2] it was -23.8%; in assay [3] it was -14.8%; in assay [4], 12.3%; in assay [5], 25.1%; in assay [6] it was -4.3%.

Turning to `CCC(C(C)=O)C(C)=O`, the growth inhibition was -46.2% in assay [1]; -71.5% in assay [2]; -43.5% in assay [3]; -24.2% in assay [4]; -56.6% in assay [5]; -34.4% in assay [6].

Consider `BrC1c2ccccc2-c2nc3ccccc3nc21` (stereo unspecified), for which the growth inhibition was 11.2% in assay [1]; 4.6% in assay [2]; 1.6% in assay [3]; 56.2% in assay [4]; 17.1% in assay [5]; 29.9% in assay [6].

On to `CCCOC(=O)O[C@H]1CC[C@@]2(C)C(=CC[C@H]3[C@@H]4CC[C@H]([C@H](C)CCCC(C)C)[C@@]4(C)CC[C@@H]32)C1`, for which the growth inhibition was -34.6% in assay [1]; -31% in assay [2]; -27.7% in assay [3]; 3.9% in assay [4]; -28.8% in assay [5]; -34.4% in assay [6].

`COc1ccc(C=Nc2cc([N+](=O)[O-])ccc2O)cc1`: the growth inhibition in assay [1] was 8.5%; in assay [2] it was -2.75%; in assay [3] it was 3.75%; in assay [4] it was -9.45%; in assay [5] it was 25.5%; in assay [6] it was 3%.

`Cc1ccc(NS(=O)(=O)c2ccc(F)cc2)cc1Cl`: the growth inhibition is 99.7% (active) in assay [1]; 99.3% (active) in assay [2]; 99.7% (active) in assay [3]; 99.3% (active) in assay [4]; 99.6% (active) in assay [5]; 99.8% (active) in assay [6].

Regarding `CC1=CC2=C(OCO1)C(=O)c1ccccc1C2=O`, the growth inhibition in assay [1] was 7.25%; in assay [2], 14.6%; in assay [3] it was -21.6%; in assay [4], -17.1%; in assay [5], 44.3%; in assay [6] it was 8.95%.

For `COC(=O)C(C(C)C(C)[N+](=O)[O-])=P(c1ccccc1)(c1ccccc1)c1ccccc1` (stereo unspecified), the growth inhibition was 41.7% in assay [1]; 3.4% in assay [2]; 29.5% in assay [3]; 11.2% in assay [4]; -4.95% in assay [5]; 10.8% in assay [6].

With `N#Cc1nc(-c2ccco2)oc1N`, the growth inhibition in assay [1] was -20.8%; in assay [2] it was 1.85%; in assay [3], -23.2%; in assay [4], 3%; in assay [5], -10.2%; in assay [6], -5.8%.

Regarding `CCCCCCCCCCCCCCCCCCNc1ccccc1`, the growth inhibition in assay [1] was -6.15%; in assay [2], 9.15%; in assay [3], 12.2%; in assay [4], -29.8%; in assay [5], 1.15%; in assay [6], 16.2%.

Turning to `CCCCNC(=O)Nc1cc(C)ccc1C`, the growth inhibition in assay [1] was -0.4%; in assay [2], 1.95%; in assay [3], -0.7%; in assay [4] it was -9.75%; in assay [5], 8.2%; in assay [6], 2.1%.

Regarding `COc1ccc(S(=O)(=O)Nc2cccc(C(F)(F)F)c2)cc1`, the growth inhibition in assay [1] is 99% (active); in assay [2], 99.7% (active); in assay [3] it was 99.5% (active); in assay [4] it was 98.5% (active); in assay [5], 99.3% (active); in assay [6], 99.5% (active).

On to `COC(=O)N/N=C/c1c[nH]c2ccccc12`, for which the growth inhibition in assay [1] was -5.15%; in assay [2], -17.6%; in assay [3] it was -9.65%; in assay [4], -97%; in assay [5], -17.4%; in assay [6], -24.6%.

Regarding `Cc1c2ccn3c(=O)c4ccccc4cc3c2c(C)c2c1[nH]c1ccccc12`, the growth inhibition is 56.1% in assay [1]; 15.2% in assay [2]; 9.45% in assay [3]; 16.7% in assay [4]; 21.8% in assay [5]; 26.6% in assay [6].

As for `CCOC(=O)c1ccc(NC(=O)SCCC(=O)O)cc1`, the growth inhibition is 20.9% in assay [1]; -19.9% in assay [2]; -7.1% in assay [3]; 15.8% in assay [4]; -10.2% in assay [5]; 13.8% in assay [6].

For `O=C(CCCc1ccccc1)NO`, the growth inhibition in assay [1] was 14.7%; in assay [2] it was 33.6%; in assay [3] it was 17.5%; in assay [4], 3.35%; in assay [5] it was 10.8%; in assay [6], 13.6%.

Turning to `Cc1cc(S(=O)(=O)Nc2n[nH]c(Nc3ccccc3)n2)c(SSc2cc(Cl)c(C)cc2S(=O)(=O)Nc2n[nH]c(Nc3ccccc3)n2)cc1Cl`, the growth inhibition was 12.2% in assay [1]; 37.8% in assay [2]; 4.95% in assay [3]; 11.9% in assay [4]; 12% in assay [5]; 18.2% in assay [6].

On to `COc1ccc(S(=O)(=O)N/N=C/c2cccc([N+](=O)[O-])c2O)cc1`, for which the growth inhibition in assay [1] was 9.3%; in assay [2] it was -3.7%; in assay [3], 19.7%; in assay [4], 2%; in assay [5], 12%; in assay [6], 32.6%.

Consider `CCCCCCCCCCCCCCCCS(=O)(=O)c1ccc(S(=O)(=O)CS(C)(=O)=O)cc1[N+](=O)[O-]`, for which the growth inhibition in assay [1] was -5.55%; in assay [2] it was -16.2%; in assay [3], 9.85%; in assay [4] it was 0.85%; in assay [5] it was 21.1%; in assay [6] it was 15.3%.

With `Oc1ccccc1CNCc1nc2ccccc2[nH]1`, the growth inhibition is -8.1% in assay [1]; -1.7% in assay [2]; -11.6% in assay [3]; -8.7% in assay [4]; -4.4% in assay [5]; 18.6% in assay [6].

Regarding `CCC1(c2ccccc2)Nc2ccccc2C1=Nc1ccccc1` (stereo unspecified), the growth inhibition in assay [1] is 20.1%; in assay [2], 15.5%; in assay [3], 20.2%; in assay [4], 9.5%; in assay [5], 11.7%; in assay [6], 27.4%.

With `O=Cc1c[nH]c2ccccc2c1=O`, the growth inhibition was 17.1% in assay [1]; 0.9% in assay [2]; 1.05% in assay [3]; 3.55% in assay [4]; 30.4% in assay [5]; 10.9% in assay [6].

Consider `COc1cc2c(cc1OC)CN1CCc3ccccc3CC1C2` (stereo unspecified), for which the growth inhibition in assay [1] is 15.3%; in assay [2] it was -73.3%; in assay [3] it was -16.8%; in assay [4], -5.1%; in assay [5], -33.5%; in assay [6] it was -33.7%.

As to `Cc1[nH]c2nccn2c(=O)c1CCCl`, the growth inhibition is 10.2% in assay [1]; -14.7% in assay [2]; 9.6% in assay [3]; -13.2% in assay [4]; -13.6% in assay [5]; 7.1% in assay [6].

`NS(=O)(=O)c1ccc(Nc2c3ccccc3nc3c(C(=O)NCCO)cccc23)cc1`: the growth inhibition is 51.8% in assay [1]; -30.2% in assay [2]; -15.9% in assay [3]; -3.1% in assay [4]; -10.6% in assay [5]; -1.9% in assay [6].

On to `CC(C)CC(NC(=O)C(NC(=O)C(N)C(C)O)C(C)C)C(=O)O` (stereo not drawn) (H-Thr-Val-Leu-OH; configuration not given here), for which the growth inhibition was 5.9% in assay [1]; 3.1% in assay [2]; 3.5% in assay [3]; 5.95% in assay [4]; 4.75% in assay [5]; -1.5% in assay [6].

With `CCCCCCCCCCCCCCCC(=O)N(CCCCCCCCCCC(=O)O)CC(O)C(O)C(OC1OC(CO)C(O)C(O)C1O)C(O)CO` (stereo unspecified), the growth inhibition in assay [1] was -8.15%; in assay [2] it was -23.6%; in assay [3] it was 10.2%; in assay [4], -22.3%; in assay [5], 50.6%; in assay [6] it was -15.8%.

Turning to `CC(=O)c1cccc(NC(=O)/C(=N\NC(=S)NN)C2C(=O)Nc3ccccc3S2=O)c1` (stereo unspecified), the growth inhibition in assay [1] is -3.6%; in assay [2], -42.4%; in assay [3], -13.1%; in assay [4] it was -4.15%; in assay [5] it was -1.8%; in assay [6], -10.5%.

For `COc1ccc2c(c1)C1Oc3ccccc3CC1(O)CO2` (stereo unspecified), the growth inhibition in assay [1] was 14.4%; in assay [2] it was 6.75%; in assay [3] it was 21.3%; in assay [4], 26.5%; in assay [5] it was -6.3%; in assay [6], 51.5%.

For `O=C(CC(=O)CC(O)(C(F)(F)F)C(F)(F)F)CC(O)(C(F)(F)F)C(F)(F)F`, the growth inhibition in assay [1] was 73.1% (active); in assay [2], 65.1%; in assay [3], 79.8% (active); in assay [4], 59%; in assay [5], 55.9%; in assay [6], 78.2% (active).

`O=C(CCCN1CCC2(CC1)NC(=O)c1ccccc1O2)c1ccc(F)cc1`: the growth inhibition in assay [1] was 23.6%; in assay [2], 10.6%; in assay [3], 55.5%; in assay [4] it was 48.9%; in assay [5], 36.8%; in assay [6], 21.7%.

With `CCc1nnc(CC)n1NCCCC(=O)O`, the growth inhibition in assay [1] was 26.3%; in assay [2], 24.2%; in assay [3], 20.8%; in assay [4] it was 18.2%; in assay [5], 24.9%; in assay [6] it was 15.7%.

For the compound `O=C([O-])c1ccc(C(=O)[O-])cc1.O=C([O-])c1ccc(C(=O)[O-])cc1.[Mo+2].[Mo+2]`, the growth inhibition in assay [1] was -38.6%; in assay [2], 18.1%; in assay [3], 2.85%; in assay [4], 9.1%; in assay [5], -11.8%; in assay [6], 16.6%.

In the case of `Cc1c(C)c(C)c(Br)c(C)c1C`, the growth inhibition is -6.7% in assay [1]; -5.05% in assay [2]; -14% in assay [3]; -17.6% in assay [4]; 1.15% in assay [5]; 0.65% in assay [6].

For the origin of these results see PubChem BioAssay (NCI).
